# Assay results reported in PubChem BioAssay (NCI).
# This is part of a sample that, as a whole, favours compounds with a hit. Of some 83,000 tested, about 20% had one in any assay.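 Step 1: grow cells in 96-well plates. Step 2: add test compound at a single concentration. Step 3: incubate 48 h. Step 4: record percent growth.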 Values without a mark were called inactive. The source made the active and inactive calls.
# Tested on: NCI-H522 lung
# Assay: NCI-60 one-dose screen, 48 h (100 = growth as untreated, 0 = no growth, -100 = all killed)
# Conditions: 10 µM unless noted
# Method: Growth inhibition of the NCI-H522 human Non-Small Cell Lung tumor cell line is measured as a screen for anti-cancer activity. Cells are grown in 96 well plates and exposed to the test compound for 48 hours. Compounds are tested at a single concentration, which is 10^-5 M for most compounds. The reported endpoint is percent growth (GI% or GIPRCNT), where numbers from 0 - 100% represent growth inhibition, and numbers from -100% - 0 represent cell death. For example, a value of 40 represents 60% growth inhibition. A value of 0 means no net growth occurred over the course of the experiment. A value of -40 indicates 40% of cells at the beginning of the experiment died by the end of the experiment. A value of -100 means all cells are dead at the end of the experiment.
# NCI-60 Human Tumor Cell Lines Screen was performed using the standard one-dose NCI protocol, which is described in more detail at https://dtp.cancer.gov/discovery_development/nci-60/default.htm.
# Compounds with GIPRCNT values below 10 were considered active. Activity score was based on GIPRCNT using the following formula: […]
# Score is 0 for GIPRCNT values of 100 or above, 50 for GIPRCNT values of 0, and 100 for GIPRCNT values of -100.
row,SMILES,growth
1,COC1=CC(c2ccc[nH]2)=N/C1=C\c1[nH]c(C)c(C(=O)OCc2ccccc2)c1C,-59.6% (active)
2,CCCCCCCCCCCCCCCC(N)c1ccccc1 (stereo not given),63.5%
3,CN1CCN(Cc2ccc(NC(=O)c3cncc(C#Cc4cnc(N)c5ccccc45)c3)cc2C(F)(F)F)CC1,-73.2% (active)
4,C=C1CC[C@@H]2[C@](C)(COC(C)=O)[C@H](OC(C)=O)CC[C@@]2(C)[C@@H]1CC(Sc1ccccc1)C1=CCOC1=O (stereo not given in full),-80.6% (active)
5,O=C1c2ccc3c4ccc5c6c(ccc(c7ccc(c2c37)C(=O)N1CCC[P+](c1ccccc1)(c1ccccc1)c1ccccc1)c64)C(=O)N(CCC[P+](c1ccccc1)(c1ccccc1)c1ccccc1)C5=O,67.6%
6,O=C(Nc1ncc(Cc2ccc(Cl)c(C(F)(F)F)c2)s1)c1ccc2nnsc2c1,38.7%
7,Clc1ccc2c(c1)N(c1ncnc3ccc(-c4cnc5[nH]ncc5c4)cc13)CC2,40.2%
8,CCc1nc2c(=O)[nH]cnc2o1,108%
9,Nc1nc(=S)c2ncn(C3OC(COP(=O)(O)O)C(O)C3O)c2[nH]1 (stereo not given),-3.01% (active)
10,O=C1N[C@@H]2NC(=[N+]3CCOCC3)N[C@@H]2N1,92.9%
11,O=C1c2cccc(NCCN=Cc3cc(O)ccc3O)c2C(=O)c2c(NCCN=Cc3cc(O)ccc3O)cccc21,-65% (active)
12,O=C(c1ccc(-c2ccccc2)cc1)c1ccc([N+](=O)[O-])cc1,89.5%
13,COc1cc(-c2cc(-c3ccc(N(C)C)cc3)nc(N3CCC(O)CC3)c2C#N)cc(OC)c1OC,-36.3% (active)
14,O=C(Nc1cccnc1Nc1ccc(F)cc1)c1cn(Cc2cccc(Oc3ccccc3)c2)nn1,64.7%
15,COc1cc(-c2nc(SCC(C)C)nc(Nc3cccc4ccccc34)c2C#N)cc(OC)c1OC,89.2%
16,Cn1cccc1C(=O)C1C(c2cccc([N+](=O)[O-])c2)C2C3CCCCC3CN2C12C(=O)Nc1ccc(Cl)cc12 (stereo not given),52.3%
17,COC(=O)c1c2c(c(C)[n+]([O-])c1C)C(=O)C(NCc1ccc(Cl)cc1)=CC2=O,42%
18,COc1cccc(CNc2ncnc3c2ncn3C2OC(CO)C(O)C2O)c1O (stereo not given),8.65% (active)
19,CC1=C(C(=O)OC(C)C)C(c2ccc3c(c2)OCO3)NC(=S)N1 (stereo not given),86.4%
20,CCNc1cc(-c2cccc(OC(F)(F)F)c2)nc2ccc(N3CCCC3)cc12,-16.8% (active)

row,SMILES,growth
1,COC(=O)[C@]1(C)CCC[C@]2(C)[C@H]3C[C@H]4C(C(C)C)=C[C@]3(CC[C@H]21)[C@H]1[C@@H]4[C@@H](OCCC#N)CC[C@@H]1OCCC#N,28.4%
2,CCOC(=O)C1=C(NC)OCC1=O,96.7%
3,CC(C)c1ccc(COCc2cc(CN3CCCC3)c(O)c3ncccc23)cc1,-40.1% (active)
4,COP(=O)(OC)C(C)(C)CC(=O)CC(C#N)(C#N)C(C#N)C#N,101%
5,O=C(/C=C(/C=C/c1cccc2[nH]ccc12)OB(F)F)/C=C/c1cccc2[nH]ccc12,-71.4% (active)
6,Cc1ccc(-c2nc(N3CCNCC3)c3oc(-c4ccccc4)nc3n2)cc1,-81.8% (active)
7,O=C(NNc1nccc(Nc2ccc(S(=O)(=O)Nc3ccncc3)cc2)n1)c1ccccc1,94.5%
8,CC1=C(CCC(C)N(C)Cc2ccc(OCCCN3CCCC3)cc2)C(C)(C)CCC1 (stereo not given),-52.2% (active)
9,O=C(Nc1ccc(-c2nc(N3CCOCC3)c3cccn3n2)cc1)Nc1cccnc1,4.32% (active)
10,Cc1nc(-c2ccccc2)cc2c(O)c(C(=O)NN)[nH]c(=O)c12,94.3%
11,O=C1/C(=C/c2ccc(Cl)cc2)COc2ccc(O)c(O)c21,-60.9% (active)
12,N#Cc1c(-c2ccc(Cl)cc2)nc(NN=Cc2cccc(O)c2)nc1N1CCOCC1,74.8%
13,Cc1ccccc1Cn1cnc2ccc(-c3cc(NC(=O)c4ccc(NC5CCN(C)CC5)cc4)n[nH]3)cc21,57.2%
14,O=C(/C=C/c1ccccc1)c1cccc(OCCCOc2cccc(C(=O)/C=C/c3ccccc3)c2)c1,90.3%
15,CN1C(=O)N(C)C2Nn3c(s/c(=C\c4ccc(C(F)(F)F)cc4)c3=O)=NC21 (stereo not given),93.4%
16,COc1ccc(-c2nc(SCC(C)C)nc(N/N=C\c3ccc(F)cc3)c2C#N)cc1,107%
17,N#C/C(=C\c1ccc(Br)cc1)n1nnc2ccc(F)cc21,-18.2% (active)
18,Fc1ccc(Nc2nc3nonc3nc2Nc2ccc(I)cc2)cc1,-20.2% (active)
19,COc1ccc2c(O)c(/C=C3\N=Nc4ccccc43)oc2c1C[C@@H]1CCNC[C@H]1F,58.1%
20,C=C1C(=O)O[C@H]2[C@H]1CC/C(COC(=O)N[C@H]1C[C@H](O[C@H]3C[C@](O)(C(=O)CO)Cc4c(O)c5c(c(O)c43)C(=O)c3c(OC)cccc3C5=O)O[C@@H](C)[C@H]1O)=C\CC[C@@]1(C)O[C@@H]21,-50.2% (active)
